# Test results from article PMC5540273 (PLoS ONE, 2017).
# Test system: T1, PRKR
# T1 construct: gene EIF2AK2
# Settings: concentration: 1 μM, replicates: in singlicate; n = 1
# 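Further: KINOMEscan kinase panel screen.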
row,Compound,%Inh
1,O=c1cc(N2CCOCC2)nc2n(Cc3cccc(F)c3)ccn12 [GSK2297430],0%
2,CC(C)(C)n1cnc2c(N)ncnc21 [SKF-97359],0%
3,O=c1cc(N2CCOCC2)nc2n(Cc3cccc(C(F)(F)F)c3)ccn12 [GSK2297543],8%
4,Cc1cccc(Cn2ccn3c(=O)cc(N4CCOCC4)nc23)c1 [GSK2297542],0%
5,O=C(NCCNc1ccnc(Nc2ccc(F)cc2)n1)c1cc2ccccc2s1 [GSK1379874],0%
6,Cn1ccc2ncnc(Oc3ccc(NC(=O)Nc4ccncc4)c(Cl)c3)c21,0%
7,COc1ccc(COc2cc(-n3cnc4ccccc43)sc2C(N)=O)cc1 [GSK1024304],0%
8,Cc1ccc(C(=O)NCC(N)=O)cc1-n1c(C)cc(OCc2ccc(F)cc2F)c(Br)c1=O,0%
9,Cc1ccc(NC(=O)c2ccnc(N3CCN(C)CC3)c2)cc1-c1ccc(C(=O)NCC2CC2)cc1 [GW775604],0%
10,Fc1ccc(-c2nn3c(OCC(F)(F)F)cccc3c2-c2ccncc2)cc1 [GW514784],0%
11,Fc1ccc(-c2ncn(CCCN3CCOCC3)c2-c2cccnc2)cc1 [SB-211743],0%
12,O=C(NOCC1CC1)c1ccc(F)c(F)c1Nc1ccc(I)cc1Cl,0%
13,O=C(Nc1n[nH]c2cc(-c3cccc(F)c3)ccc12)C1CC1 [SB-735464],0%
14,COc1ccc(Nc2nccc(N3CCC(NC(=O)Nc4cccc(C(C)=O)c4)C3)n2)cc1 (stereo not shown) [GSK1379731],0%
15,N#Cc1ccc(-c2cc(-c3c[nH]nc3-c3ccccn3)ccn2)cc1 [GW693028],0%
16,COC(=O)Nc1nc2cc(Oc3ccc(NC(=O)Nc4cc(F)ccc4F)cc3)ccc2[nH]1.Cl [GW701424],0%
17,O=c1cc(N2CCOCC2)nc2n(Cc3cccc4ccccc34)ccn12 [GSK2333389],0%
18,c1ccc(-c2n[nH]cc2-c2ccnc3ccccc23)nc1 [GW271431],0%
19,Nc1nccc(-c2c(-c3ccc(F)cc3)ncn2C2CCN(CC(F)(F)F)CC2)n1 [SB-236560],0%
20,NCC(NC(=O)c1cc(-c2cn[nH]c2)c(-c2ccnc3[nH]ccc23)s1)c1ccccc1.O=C(O)C(F)(F)F.O=C(O)C(F)(F)F (stereo not shown) [GSK1325775],27%
21,Cc1c2ccc(N(C)c3ccnc(Nc4cccc(S(N)(=O)=O)c4)n3)cc2nn1Cc1ccccc1.Cl.Cl [GW787226],0%
22,COc1ccc(S(=O)(=O)NC2CCN(c3cc(C)nc(Nc4cccc(C#N)c4)n3)CC2)cc1.O=C(O)C(F)(F)F [GSK1653539],1%

# Test system: PRKX
# Settings: concentration: 1 μM, replicates: in singlicate; n = 1
row,Compound,%Inh
1,COc1ccc(Nc2ncc(C#N)c(Nc3ccccc3C(N)=O)n2)cc1N1CCN(C)CC1.Cl [GSK1558669],52%
2,O=C(Nc1cccc(-c2nn3ncccc3c2-c2ccnc(Nc3cccc(C(F)(F)F)c3)n2)c1)c1c(F)cccc1F [GSK299495],0%
3,Cc1cccc(-c2nc(Nc3ccc4ncsc4c3)c3ccccc3n2)n1 [GW867588],0%
4,Cl.Nc1ncnc2occ(-c3ccc(NC(=O)Nc4cc(C(F)(F)F)ccc4F)cc3)c12 [SB-707548],9%
5,C[C@@H](Oc1cc(-n2cnc3ccc(NC(=O)NC(C)(C)C)cc32)sc1C(N)=O)c1ccccc1Cl [GSK346294],21%
6,c1ccc(-c2cc(-c3c[nH]nc3-c3ccccn3)ccn2)cc1 [GW576604],0%
7,Cc1nnc(-c2ccc3occ(-c4ccc(C(C)O)cc4)c3c2)o1 (stereo not shown),0%
8,CC(C)Oc1ccc2c(-c3ccnc(Nc4ccc(N5CCN(C)CC5)cc4)n3)cnn2n1 [GW696155],0%
9,NS(=O)(=O)c1cccc(-c2ccc3ncc(N4CCOCC4)nc3c2)c1 [GSK1535721],0%
10,Cl.Cl.Cl.Fc1ccc(-c2ncn(C3CCNCC3)c2-c2ccnc(Nc3ccccc3)n2)cc1 [SB-238039],0%
11,Fc1ccc(-c2ncn(CCCN3CCOCC3)c2-c2ccccn2)cc1 [SB-211742],0%
12,CN(C1=C(c2ccccc2)C(=O)NC1=O)c1ccccc1 [SB-334860],2%
13,CCc1nc(-c2cccc(C)c2)c(-c2ccnc(NCc3ccccc3)c2)s1,0%
14,O=C(NCCNc1ccnc(Nc2ccc(F)cc2)n1)Nc1ccccc1F [GSK1379880],9%
15,O=c1cc(N2CCOCC2)nc2n(Cc3cccc(F)c3)ccn12 [GSK2297430],2%
16,CC(C)(C)n1cnc2c(N)ncnc21 [SKF-97359],0%
17,O=c1cc(N2CCOCC2)nc2n(Cc3cccc(C(F)(F)F)c3)ccn12 [GSK2297543],0%
18,Cc1cccc(Cn2ccn3c(=O)cc(N4CCOCC4)nc23)c1 [GSK2297542],23%

row,Compound,%Inh
1,O=C(NCCNc1ccnc(Nc2ccc(F)cc2)n1)c1cc2ccccc2s1 [GSK1379874],4%
2,Cn1ccc2ncnc(Oc3ccc(NC(=O)Nc4ccncc4)c(Cl)c3)c21,0%
3,COc1ccc(COc2cc(-n3cnc4ccccc43)sc2C(N)=O)cc1 [GSK1024304],10%
4,Cc1ccc(C(=O)NCC(N)=O)cc1-n1c(C)cc(OCc2ccc(F)cc2F)c(Br)c1=O,22%
5,Cc1ccc(NC(=O)c2ccnc(N3CCN(C)CC3)c2)cc1-c1ccc(C(=O)NCC2CC2)cc1 [GW775604],0%
6,Fc1ccc(-c2nn3c(OCC(F)(F)F)cccc3c2-c2ccncc2)cc1 [GW514784],3%
7,Fc1ccc(-c2ncn(CCCN3CCOCC3)c2-c2cccnc2)cc1 [SB-211743],0%
8,O=C(NOCC1CC1)c1ccc(F)c(F)c1Nc1ccc(I)cc1Cl,0%
9,O=C(Nc1n[nH]c2cc(-c3cccc(F)c3)ccc12)C1CC1 [SB-735464],0%
10,COc1ccc(Nc2nccc(N3CCC(NC(=O)Nc4cccc(C(C)=O)c4)C3)n2)cc1 (stereo not shown) [GSK1379731],24%
11,N#Cc1ccc(-c2cc(-c3c[nH]nc3-c3ccccn3)ccn2)cc1 [GW693028],2%
12,COC(=O)Nc1nc2cc(Oc3ccc(NC(=O)Nc4cc(F)ccc4F)cc3)ccc2[nH]1.Cl [GW701424],0%
13,O=c1cc(N2CCOCC2)nc2n(Cc3cccc4ccccc34)ccn12 [GSK2333389],26%
14,c1ccc(-c2n[nH]cc2-c2ccnc3ccccc23)nc1 [GW271431],0%
15,Nc1nccc(-c2c(-c3ccc(F)cc3)ncn2C2CCN(CC(F)(F)F)CC2)n1 [SB-236560],0%
16,NCC(NC(=O)c1cc(-c2cn[nH]c2)c(-c2ccnc3[nH]ccc23)s1)c1ccccc1.O=C(O)C(F)(F)F.O=C(O)C(F)(F)F (stereo not shown) [GSK1325775],97.8%
17,Cc1c2ccc(N(C)c3ccnc(Nc4cccc(S(N)(=O)=O)c4)n3)cc2nn1Cc1ccccc1.Cl.Cl [GW787226],0%
18,COc1ccc(S(=O)(=O)NC2CCN(c3cc(C)nc(Nc4cccc(C#N)c4)n3)CC2)cc1.O=C(O)C(F)(F)F [GSK1653539],0%
